Active and inactive are the calls of the source.
Test: FRG1 expression reporter modulators in myotubes – cell-based, C2C12 myotubes, firefly/Renilla luciferase, luminescence, FRG1 inhibition for FSHD, primary screen (AID 1084)
Conditions: FRG1 promoter luciferase, higher = more signal, called active from +8 up or from −8 down

Row | Compound | z-score
1 | CC(C)C[C@@H]1NC(=O)[C@H]2C[C@@H](C(=O)O)[C@@H](c3cccc(OCCO)c3)N2C1=O | 7.43 (inactive)
2 | CC(C)c1ccc(NN2C(C(O)C(C)c3ccccc3)C=CC3C(=O)N(c4ccccc4)C(=O)C32)cc1 (centres undefined) | -0.632 (inactive)
3 | Cc1ccc(S(=O)(=O)N2[C@@H](c3ccccc3)C(C(=O)O)=C[C@H]2C(C)(C)C)cc1 | -1.84 (inactive)
4 | CCOC(=O)C1=CC[C@@H](c2ccccc2)N(S(=O)(=O)c2ccc(C)cc2)[C@@H]1C#N | -0.823 (inactive)
5 | COCCOC(=O)N1C(=O)[C@@]2(c3cc(C#CCC(C(=O)OC)C(=O)OC)ccc31)[C@H](C(=O)N1CCc3cc(OC)c(OC)cc3C1)[C@H]1C(=O)O[C@H](c3ccccc3)[C@H](c3ccccc3)N1[C@@H]2c1ccccc1OCCO | -0.223 (inactive)
6 | CN(C)CCCC[C@@H]1NC(=O)[C@H]2C[C@@H](C(=O)NCCCCCCNC(=O)CS)[C@@H](c3cccc(OCCO)c3)N2C1=O | 0.47 (inactive)
7 | COc1cc2c(cc1O)C(C)N(Cc1sc3ccccc3c1Cl)CC2 (centres undefined) | 0.541 (inactive)
8 | COCCOC(=O)N1C(=O)[C@@]2(c3cc(C#CCC(C(=O)OC)C(=O)OC)ccc31)[C@H](c1ccc(O)cc1)N1[C@H](c3ccccc3)[C@H](c3ccccc3)OC(=O)[C@H]1[C@@H]2C(=O)N1CCc2cc(OC)c(OC)cc2C1 | 0.336 (inactive)
9 | CCOC(=O)C1=CCC(c2ccncc2)N(S(=O)(=O)c2ccc(C)cc2)C1 (centres undefined) | -1.41 (inactive)
10 | COC(=O)[C@@]1(Cc2ccc(F)cc2)[C@H]2c3cc(C(=O)N4CCCC4)n(Cc4ccc(C(F)(F)F)nc4)c3C[C@H]2CN1C(=O)c1ccccc1 | 2 (inactive)
11 | CC(C)(C)OC(=O)CC[C@@]1(C(N)=O)N=C(c2ccc(OCCCO)cc2)O[C@@H]1c1ccccc1CN=[N+]=[N-] | 4.09 (inactive)
12 | C=CCNC(=O)[C@H]1[C@@H]2C(=O)O[C@@H](c3ccccc3)[C@@H](c3ccccc3)N2[C@@H](c2ccc(OCCO)cc2)[C@]12C(=O)N(C(=O)OCCOC)c1ccc(C#CCC(C(=O)OC)C(=O)OC)cc12 | 0.9 (inactive)
13 | C=CCOC(=O)[C@H]1[C@@H]2C(=O)O[C@@H](c3ccccc3)[C@@H](c3ccccc3)N2[C@@H](c2ccc(OCCOC(=O)[C@@H]3C[C@@H]4C(=O)N[C@@H](Cc5ccccc5)C(=O)N4[C@@H]3c3ccc(O)cc3)cc2)[C@]12C(=O)Nc1ccc(I)cc12 | 1.3 (inactive)
14 | CCN1C(=O)C2CC(=O)C3C(CN(S(=O)(=O)c4ccc(C)cc4)C3c3ccc(C)cc3)C2C1=O (centres undefined) | -0.812 (inactive)
15 | C=C(C)C1CN([C@H](CO)c2ccccc2)C(=O)/C1=C\c1ccccc1 (some centres undefined) | -1.39 (inactive)
16 | C=C(COC)C(=O)CC[C@H](OC(C)=O)c1ccc(CO)o1 | -0.28 (inactive)
17 | COC(=O)C(CC#Cc1ccc2c(c1)[C@]1(C(=O)N2)[C@H](C(=O)NC[C@H](O)c2ccccc2)[C@H]2C(=O)O[C@H](c3ccccc3)[C@H](c3ccccc3)N2[C@@H]1c1ccc(O)cc1)C(=O)OC | 0.589 (inactive)
18 | C=C[C@H](OC)[C@@H](O)c1ccc(OC)c(O)c1 | 0.0137 (inactive)
19 | CC[C@@H](O[Si](C#C[Si](C(C)C)(C(C)C)C(C)C)(C(C)C)C(C)C)c1cn(Cc2cccc(Cl)c2)nn1 | -0.0554 (inactive)
20 | COC(=O)C1=CC(c2ccc(CO)cc2)=CC(C2CC2)N(Cc2cc3c(cc2Br)OCO3)C=C1C(=O)OC (centres undefined) | -2.56 (inactive)
21 | O=C(NCCN1CCOCC1)[C@@H]1c2ccccc2C(=O)N(CC23CC4CC(CC(C4)C2)C3)[C@H]1c1ccc(CO)cc1 | -2.37 (inactive)
22 | COCCCNC(=O)[C@@]1(CCC(=O)OC(C)(C)C)N=C(c2ccc(OCCCO)cc2)O[C@H]1c1ccccc1 | -1.79 (inactive)
23 | CN1C2C=C(c3ccc(CO)cc3)C(C3C(=O)N(C(N)=O)C(=O)C32)C1C1CC1 (centres undefined) | 0.567 (inactive)
24 | N#Cc1ccc(NN2C(C(O)c3ccc(B(O)O)cc3)C=CC3CN(c4ccccc4)C(=O)C32)cc1 (centres undefined) | 3.26 (inactive)

Test: small molecules captured by biotinylated probe aFST – biochemical, small-molecule microarray, fluorescence 635/667, stem cell growth factor project, primary screen (AID 1086);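 note: score merges 667 nm fluorescence with signal-to-noise of each printed compound spot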
Conditions: higher = more signal

Row | Compound | composite z-score
25 | O=C(O)C1=CC[C@H]2C(=O)N(c3ccccc3)C(=O)[C@@H]12 | 0.914
26 | C=CC[C@H](OC(=O)Nc1ccc(SC)cc1)c1ccc(O)c(F)c1 | -0.512
27 | COC(=O)C1(CC(C)C)C=C2C(=C(C)C(=O)C2C)CN1 (centres undefined) | 1.58
28 | [N-]=[N+]=NCc1ccccc1C[C@]1(C(=O)N2CCCCC2)COC(c2ccc(OCCCO)cc2)=N1 | 1.68
29 | C=C[C@H](C)[C@@H](OC(=O)Nc1ccc(SC)cc1)c1ccc(OCCO)cc1 | 0.0372
30 | COC(=O)Cn1c(C(=O)N(C)C)cc2c1C[C@H]1CN(C(=O)c3ccccc3)[C@@](Cc3ccccc3)(C(=O)OC)[C@@H]21 | 0.0747
31 | O=C1c2ccccc2[C@](Cc2ccccc2I)(C(=O)NCCN2CCOCC2)[C@H](c2ccc(CO)cc2)N1Cc1ccccc1C(F)(F)F | 0.558
32 | Cc1ccc(S[C@]2(C(=O)NCCN3CCOCC3)CC(=O)N(C(C)C)[C@@H]2c2ccc(CO)cc2I)cc1 | 0.153
33 | C=C(CCCC)C(=O)CC[C@H](OC(=O)c1ccccc1-c1ccccc1C(=O)O)c1cccc(OCCO)c1 | -0.284
34 | [N-]=[N+]=Nc1ccccc1C[C@@]1(C(=O)NCc2ccccc2)N=C(c2ccc(OCCCO)cc2)O[C@@H]1c1ccccc1 | 0.838
35 | C=CCNC(=O)[C@@H]1[C@H]2C(=O)O[C@H](c3ccccc3)[C@H](c3ccccc3)N2[C@H](c2ccc(OCCO)cc2)[C@@]12C(=O)Nc1ccc(C#CC3=CCCCC3)cc12 | 0.597
36 | CC(C)C[C@@H]1NC(=O)[C@H]2C[C@@H](C(=O)O)[C@@H](c3cccc(OCCO)c3)N2C1=O | 0.108
37 | CC(C)c1ccc(NN2C(C(O)C(C)c3ccccc3)C=CC3C(=O)N(c4ccccc4)C(=O)C32)cc1 (centres undefined) | 1.97
38 | Cc1ccc(S(=O)(=O)N2[C@@H](c3ccccc3)C(C(=O)O)=C[C@H]2C(C)(C)C)cc1 | 0.736
39 | CCOC(=O)C1=CC[C@@H](c2ccccc2)N(S(=O)(=O)c2ccc(C)cc2)[C@@H]1C#N | 0.158
40 | COCCOC(=O)N1C(=O)[C@@]2(c3cc(C#CCC(C(=O)OC)C(=O)OC)ccc31)[C@H](C(=O)N1CCc3cc(OC)c(OC)cc3C1)[C@H]1C(=O)O[C@H](c3ccccc3)[C@H](c3ccccc3)N1[C@@H]2c1ccccc1OCCO | 0.651
41 | CN(C)CCCC[C@@H]1NC(=O)[C@H]2C[C@@H](C(=O)NCCCCCCNC(=O)CS)[C@@H](c3cccc(OCCO)c3)N2C1=O | -0.346
42 | COc1cc2c(cc1O)C(C)N(Cc1sc3ccccc3c1Cl)CC2 (centres undefined) | -0.133

Row | Compound | composite z-score
43 | COCCOC(=O)N1C(=O)[C@@]2(c3cc(C#CCC(C(=O)OC)C(=O)OC)ccc31)[C@H](c1ccc(O)cc1)N1[C@H](c3ccccc3)[C@H](c3ccccc3)OC(=O)[C@H]1[C@@H]2C(=O)N1CCc2cc(OC)c(OC)cc2C1 | 0.186
44 | CCOC(=O)C1=CCC(c2ccncc2)N(S(=O)(=O)c2ccc(C)cc2)C1 (centres undefined) | 0.981
45 | COC(=O)[C@@]1(Cc2ccc(F)cc2)[C@H]2c3cc(C(=O)N4CCCC4)n(Cc4ccc(C(F)(F)F)nc4)c3C[C@H]2CN1C(=O)c1ccccc1 | 2.25
46 | CC(C)(C)OC(=O)CC[C@@]1(C(N)=O)N=C(c2ccc(OCCCO)cc2)O[C@@H]1c1ccccc1CN=[N+]=[N-] | 1.47
47 | C=CCNC(=O)[C@H]1[C@@H]2C(=O)O[C@@H](c3ccccc3)[C@@H](c3ccccc3)N2[C@@H](c2ccc(OCCO)cc2)[C@]12C(=O)N(C(=O)OCCOC)c1ccc(C#CCC(C(=O)OC)C(=O)OC)cc12 | 0.725
48 | C=CCOC(=O)[C@H]1[C@@H]2C(=O)O[C@@H](c3ccccc3)[C@@H](c3ccccc3)N2[C@@H](c2ccc(OCCOC(=O)[C@@H]3C[C@@H]4C(=O)N[C@@H](Cc5ccccc5)C(=O)N4[C@@H]3c3ccc(O)cc3)cc2)[C@]12C(=O)Nc1ccc(I)cc12 | 0.258
49 | CCN1C(=O)C2CC(=O)C3C(CN(S(=O)(=O)c4ccc(C)cc4)C3c3ccc(C)cc3)C2C1=O (centres undefined) | 0.292
50 | C=C(C)C1CN([C@H](CO)c2ccccc2)C(=O)/C1=C\c1ccccc1 (some centres undefined) | 0.173
51 | C=C(COC)C(=O)CC[C@H](OC(C)=O)c1ccc(CO)o1 | -0.225
52 | COC(=O)C(CC#Cc1ccc2c(c1)[C@]1(C(=O)N2)[C@H](C(=O)NC[C@H](O)c2ccccc2)[C@H]2C(=O)O[C@H](c3ccccc3)[C@H](c3ccccc3)N2[C@@H]1c1ccc(O)cc1)C(=O)OC | 0.056
53 | C=C[C@H](OC)[C@@H](O)c1ccc(OC)c(O)c1 | -1
54 | CC[C@@H](O[Si](C#C[Si](C(C)C)(C(C)C)C(C)C)(C(C)C)C(C)C)c1cn(Cc2cccc(Cl)c2)nn1 | 0.197
55 | COC(=O)C1=CC(c2ccc(CO)cc2)=CC(C2CC2)N(Cc2cc3c(cc2Br)OCO3)C=C1C(=O)OC (centres undefined) | 0.559
56 | O=C(NCCN1CCOCC1)[C@@H]1c2ccccc2C(=O)N(CC23CC4CC(CC(C4)C2)C3)[C@H]1c1ccc(CO)cc1 | 0.742
57 | COCCCNC(=O)[C@@]1(CCC(=O)OC(C)(C)C)N=C(c2ccc(OCCCO)cc2)O[C@H]1c1ccccc1 | 1.16
58 | CN1C2C=C(c3ccc(CO)cc3)C(C3C(=O)N(C(N)=O)C(=O)C32)C1C1CC1 (centres undefined) | -0.0595
59 | N#Cc1ccc(NN2C(C(O)c3ccc(B(O)O)cc3)C=CC3CN(c4ccccc4)C(=O)C32)cc1 (centres undefined) | -0.0118
